{"source": "PubChem BioAssay AID485364", "about": "(National Center for Advancing Translational Sciences (NCATS), 2010)", "note": "“And” between values parts separate entries of the source, which are not always exact repeats. Identical values can stand only once. Hit rate of the full screen: of about 360,000 compounds, about 11,000 (3.1%) were called active. Where a call stands in place of a potency, no number is given. Roughly 4% stayed inconclusive and do not appear here. Calls come from the whole dose curve; as a rule, active = well fitted inhibition curve with a large enough effect; inconclusive = small, poorly fitted or top-dose-only effect; inactive = no such curve, though single readings can be large or run the other way. This excerpt belongs to a sample that is enriched for actives. Potency is the fitted concentration of half-maximal effect.", "data": [{"biological_target": "Schistosoma mansoni thioredoxin glutathione reductase (TGR) (UniProt Q962Y6)", "assay": "qHTS Assay for the Inhibitors of Schistosoma Mansoni Peroxiredoxins; note: nearly all actives have a fitted effect of over 60% in size", "settings": "purified TGR, DTNB reduction, TNB absorbance 405 nm; series mostly up to 114 µM", "how_it_was_run": "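TGR 20 nM + NADPH 100 uM (dispensed conc.), cpd preinc 15 min RT; start with NADPH (500 uM addition) then DTNB (15 mM addition). Kinetic TNB absorbance, 405 nm filter. Four-parameter Hill fit across titration.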", "values": [{"molecule": "CCOC(=O)C1Cn2c(nc3c(c2=O)C(C)(CC)Cc2ccccc2-3)S1", "note": "(centres undefined)", "Potency": "inactive"}, {"molecule": "Cc1cccc(-n2c(O)c(C=Nc3ccccc3N)c(=O)[nH]c2=O)c1", "Potency": "inactive"}, {"molecule": "Cc1cccc(N2CCN(C(=O)Cn3ncc4c5ccccc5n(C)c4c3=O)CC2C)c1", "note": "(centres undefined)", "Potency": "inactive"}, {"molecule": "CC(CCO)Nc1nc2c([nH]1)c(=O)n(C)c(=O)n2C", "note": "(centres undefined)", "Potency": "inactive"}, {"molecule": "Cc1cnc(C(=O)OCC(=O)Nc2ccc(Cl)cc2Cl)cn1", "Potency": "inactive"}, {"molecule": "Cc1c(NS(=O)(=O)c2ccc(Cl)cc2)c(=O)n(-c2ccccc2)n1C", "Potency": "inactive"}, {"molecule": "COc1cc(C)ccc1OCCSc1nc2ccc(NC(=O)c3ccc(C)cc3)cc2s1", "Potency": "inactive"}, {"molecule": "Cc1ccccc1NC(=O)CN1C(=O)C(C)(C)c2ccccc21", "Potency": "inactive"}, {"molecule": "Cc1cccc(C(=O)NC(=S)N(C)C2CCCCC2)c1", "Potency": "inactive"}, {"molecule": "Cc1ccc(CCNC(=O)c2nnc(Cc3cccc(F)c3)o2)cc1", "Potency": "inactive"}, {"molecule": "Cc1ccc(-c2nn(-c3cccc(F)c3)cc2CNCCc2ccncc2)o1", "Potency": "inactive"}, {"molecule": "O=C(NCCc1ccc(Cl)cc1)c1ccc2nc(CCc3ccccc3)oc2c1", "Potency": "inactive"}, {"molecule": "CC(C)CC(NS(=O)(=O)c1ccc2c(c1)oc(=O)n2C)C(=O)NCc1ccccc1Cl", "note": "(centres undefined)", "Potency": "inactive"}, {"molecule": "CCN(CCCNC(=O)Cn1ncc2c3ccccc3n(C)c2c1=O)Cc1ccccc1", "Potency": "inactive"}, {"molecule": "COC(=O)c1cccc(Cn2nnc3sc4c(c3c2=O)CCC(C(C)(C)C)C4)c1", "note": "(centres undefined)", "Potency": "inactive"}, {"molecule": "CCCCn1c(=O)c2oc3ccccc3c2n(CC(=O)Nc2ccccc2OC)c1=O", "Potency": "inactive"}, {"molecule": "Cc1ccc(OCc2nnc(SC3CCc4ccccc4C3=O)n2C)cc1", "note": "(centres undefined)", "Potency": "17.8 µM (active)"}, {"molecule": "Cc1nc2ccccn2c(=O)c1NC(=O)c1c(F)cccc1F", "Potency": "inactive"}, {"molecule": "CC1CCCN(S(=O)(=O)c2ccc(C(=O)Nc3nnc(-c4ccncc4)o3)cc2)C1", "note": "(centres undefined)", "Potency": "inactive"}, {"molecule": "COc1ccc(Cl)cc1N(C)C(=O)c1cc2c(=O)oc3ccc(C)cc3c2s1", "Potency": "inactive"}, {"molecule": "CCc1nnc(SCc2nc(-c3cccc(C)c3)oc2C)c2cc3sc(C)cc3n12", "Potency": "inactive"}, {"molecule": "COc1cc(OC)c(NC(=O)N2CC3CCCN3c3ccccc32)cc1Cl", "note": "(centres undefined)", "Potency": "inactive"}, {"molecule": "COc1ccc(-c2onc(C)c2C)cc1S(=O)(=O)NCC1CCN(Cc2cccc(F)c2)CC1", "Potency": "inactive"}, {"molecule": "c1ccc(C2c3[nH]c4ccccc4c3CCN2Cc2cccn2-c2cccnc2)nc1", "note": "(centres undefined)", "Potency": "15.8 µM (active)"}, {"molecule": "O=Cc1c(Nc2ccccc2Cl)nc2ccccn2c1=O", "Potency": "10 µM (active)"}, {"molecule": "CC(C)CCN1CCN(C/C=C/c2ccco2)CC1CCO", "note": "(centres undefined)", "Potency": "25.1 µM (active)"}, {"molecule": "COC(c1ccccc1)c1nnc(CCC(=O)N2CCN(CCOc3ccccc3)CC2)o1", "note": "(centres undefined)", "Potency": "inactive"}, {"molecule": "CC(C)Cn1c(=O)c2ccccc2n2c(-c3cccc(Cl)c3)nnc12", "Potency": "inactive"}, {"molecule": "O=C(Nc1nc2c(s1)CCCC2)c1ccccc1F", "Potency": "inactive"}, {"molecule": "CCOC(=O)c1c(S(=O)(=O)N2CCCC(C(=O)NCc3ccc(F)cc3)C2)c(C)n(CC)c1C", "note": "(centres undefined)", "Potency": "inactive"}, {"molecule": "Cc1ccccc1C(=O)Nc1nnc(S(=O)(=O)N(C)c2ccc(Cl)cc2)s1", "Potency": "inactive"}, {"molecule": "COc1cc2ccccc2cc1C(=O)Nc1cccc(-c2nc3ccccc3o2)c1", "Potency": "inactive"}, {"molecule": "Cc1ccc(CNC(=O)c2ccc(CS(=O)Cc3cccc(Cl)c3)o2)cc1", "note": "(centres undefined)", "Potency": "35.5 µM (active) and 25.1 µM (active)"}, {"molecule": "COc1ccc2c(c1OC)C(=O)OC2c1c(O)nc(SC)n(-c2ccccc2)c1=O", "note": "(centres undefined)", "Potency": "7.94 µM (active)"}, {"molecule": "Cc1nn(C)c(C)c1CN(C(=O)CCc1nnc(Cc2c[nH]c3ccccc23)o1)C(C)C", "Potency": "35.5 µM (active)"}, {"molecule": "O=C(Nc1ccc(Sc2ccc(Br)cc2)cc1)c1ccco1", "Potency": "inactive"}, {"molecule": "COc1cc(CN(C(=O)c2ccccc2Br)c2ccccn2)cc(OC)c1OC", "Potency": "inactive"}, {"molecule": "CC(=O)Nc1ccc(S(=O)(=O)N2CCN(c3ccccc3)CC2)cc1", "Potency": "inactive"}, {"molecule": "O=C(Nc1ccc(F)cc1)C1CCN(C(=O)c2ccc([N+](=O)[O-])cc2)CC1", "Potency": "inactive"}, {"molecule": "Cc1cnc(C(=O)Oc2cccc(Cl)c2Cl)cn1", "Potency": "22.4 µM (active)"}, {"molecule": "COc1cc(OC)c(C(=O)OCC(=O)N2CC(=O)Nc3ccccc32)cc1OC", "Potency": "inactive"}, {"molecule": "COc1cc(C(=O)Nc2ccc(OCc3cc(=O)n4cc(C)sc4n3)cc2)cc(OC)c1OC", "Potency": "inactive"}, {"molecule": "CCc1nc2nc(C)cc(Nc3ccc(F)c(Cl)c3)n2n1", "Potency": "inactive"}, {"molecule": "COC(=O)C1=C(C)N(c2ccc(Br)cc2)C(=O)/C1=C\\c1ccco1", "Potency": "35.5 µM (active)"}, {"molecule": "Cc1cccc(OCC(=O)N(Cc2ccc(C(C)C)cc2)Cc2ccco2)c1C", "Potency": "inactive"}, {"molecule": "COc1cc(C(=O)NCC(c2ccc(Cl)cc2)N2CCOCC2)cc(OC)c1OC", "note": "(centres undefined)", "Potency": "inactive"}, {"molecule": "Cc1cc(NC(=O)CSc2nnnn2-c2ccc(F)cc2)no1", "Potency": "inactive"}, {"molecule": "CCOc1cc2[nH]c(=O)n(Cc3ccc(C(=O)NCCN(CC)CC)cc3)c(=O)c2cc1OCC", "Potency": "inactive"}, {"molecule": "CN(C)CCCn1c(N)c(C#N)c2nc(C#N)c(C#N)nc21", "Potency": "20 µM (active)"}, {"molecule": "Cc1cc(O)c(C(c2ccccc2)N2CCN(c3ccccc3F)CC2)c(=O)n1Cc1ccco1", "note": "(centres undefined)", "Potency": "3.16 µM (active)"}, {"molecule": "CC(=O)c1ccc(N2CCN(c3nc4c(S(=O)(=O)c5ccccc5)nnn4c4ccc(Cl)cc34)CC2)cc1", "Potency": "inactive"}, {"molecule": "CCC(CC)c1nn2cc(-c3ccccc3)nc2s1", "Potency": "inactive"}, {"molecule": "O=C(O)CCC(=O)N(Cc1ccccc1)Cc1ccccc1", "Potency": "inactive"}, {"molecule": "COc1ccc(Cn2c(C(=O)O)c(CNCCc3cccs3)c3ccc(OC)cc32)cc1", "Potency": "inactive"}, {"molecule": "COc1ccc(CCNC(=O)C(Sc2ccccn2)c2ccccc2)cc1OC", "note": "(centres undefined)", "Potency": "inactive"}, {"molecule": "Cc1ccccc1CN1CCC(CNC(=O)c2cc3ccc4cccnc4c3[nH]2)CC1", "Potency": "inactive"}, {"molecule": "CCOC(=O)c1cccc(NS(=O)(=O)c2cc(-c3cnc(C)o3)ccc2OC)c1", "Potency": "inactive"}, {"molecule": "COc1ccc(-c2nc3sc(CCNC(=O)C(C)(C)C)c(C)n3n2)cc1", "Potency": "inactive"}, {"molecule": "CCOC(=O)c1ccc(NC(=O)c2nc(SCc3ccc(F)cc3)ncc2Cl)cc1", "Potency": "inactive"}, {"molecule": "Cc1cccc(NC(=O)CSc2nnc(CNC(=O)c3cccc(C)c3)n2-c2ccccc2)c1", "Potency": "inactive"}, {"molecule": "Cc1ccc(-c2nnc(Nc3cccc(Br)c3)c3ccccc23)cc1S(=O)(=O)NCC1CCCO1", "note": "(centres undefined)", "Potency": "inactive"}, {"molecule": "COc1ccc(C(=O)COC(=O)CCCC(=O)Nc2cc(C(F)(F)F)ccc2Cl)cc1", "Potency": "inactive"}, {"molecule": "Cc1ccc(S(=O)(=O)N2CCCc3cc(NS(=O)(=O)c4cc(C)ccc4C)ccc32)cc1", "Potency": "inactive"}, {"molecule": "Cc1ccsc1CN(C(=O)c1oc2ccc(Br)cc2c1C)C1CCS(=O)(=O)C1", "note": "(centres undefined)", "Potency": "inactive"}]}]}
